Assays:
Assay in all cases: log2 ratio of Biotin-Ahx-Ub-VS probe labelling (fragment/DMSO); higher = less target engagement (more negative = stronger competition), active = hit call of the paper (q ≤ 0.05, log2 ratio ≤ -1)
Details in all cases: compound concentration: 200 uM; treatment time: 3 h
[1] = target: T1, USP19 (UniProt O94966)
T1 sequence (whole entry): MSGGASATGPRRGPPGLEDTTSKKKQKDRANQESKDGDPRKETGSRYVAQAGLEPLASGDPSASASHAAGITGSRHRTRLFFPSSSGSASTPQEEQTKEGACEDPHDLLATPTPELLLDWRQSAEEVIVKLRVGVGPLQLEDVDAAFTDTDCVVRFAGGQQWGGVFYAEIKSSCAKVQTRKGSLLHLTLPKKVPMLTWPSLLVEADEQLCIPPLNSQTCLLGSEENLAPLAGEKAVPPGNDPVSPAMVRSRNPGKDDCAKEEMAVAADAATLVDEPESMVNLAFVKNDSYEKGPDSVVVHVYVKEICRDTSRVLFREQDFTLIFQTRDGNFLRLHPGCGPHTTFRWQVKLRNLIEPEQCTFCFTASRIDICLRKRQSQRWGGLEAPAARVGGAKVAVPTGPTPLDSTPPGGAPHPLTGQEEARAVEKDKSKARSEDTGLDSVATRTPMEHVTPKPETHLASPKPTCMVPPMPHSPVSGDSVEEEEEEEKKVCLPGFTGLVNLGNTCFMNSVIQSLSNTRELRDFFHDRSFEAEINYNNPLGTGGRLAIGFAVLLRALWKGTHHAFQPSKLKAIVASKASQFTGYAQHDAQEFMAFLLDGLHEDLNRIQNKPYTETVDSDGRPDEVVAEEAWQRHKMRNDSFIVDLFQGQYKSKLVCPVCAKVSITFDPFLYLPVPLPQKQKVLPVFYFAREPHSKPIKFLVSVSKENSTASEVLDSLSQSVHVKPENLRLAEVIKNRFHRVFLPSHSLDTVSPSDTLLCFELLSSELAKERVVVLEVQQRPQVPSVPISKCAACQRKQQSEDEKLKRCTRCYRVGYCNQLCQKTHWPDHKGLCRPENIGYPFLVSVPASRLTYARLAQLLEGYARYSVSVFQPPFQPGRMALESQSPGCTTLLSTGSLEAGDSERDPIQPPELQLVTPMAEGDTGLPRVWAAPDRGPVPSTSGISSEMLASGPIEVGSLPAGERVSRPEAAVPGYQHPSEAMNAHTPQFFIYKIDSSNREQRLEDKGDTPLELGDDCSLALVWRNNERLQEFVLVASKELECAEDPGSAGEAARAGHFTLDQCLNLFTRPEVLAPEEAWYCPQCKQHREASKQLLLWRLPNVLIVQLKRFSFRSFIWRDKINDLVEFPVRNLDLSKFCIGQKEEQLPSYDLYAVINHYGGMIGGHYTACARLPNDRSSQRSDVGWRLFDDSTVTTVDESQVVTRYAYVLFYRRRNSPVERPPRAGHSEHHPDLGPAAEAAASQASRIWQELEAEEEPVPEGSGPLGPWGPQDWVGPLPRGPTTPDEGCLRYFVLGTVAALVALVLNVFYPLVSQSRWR
In short: (§1)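 The table lists average log2 ratios of fragment over vehicle, from an unpaired t-test on global-median-normalised Spectronaut label-free quantities. Proteins with ≥2 unique peptides were used. Samples were HEK293T lysate (495 µg) treated in triplicate with fragment at 200 µM or vehicle for 3 h, then with Biotin-Ahx-Ub-VS (0.5 µM final) for 1 h, with labelled DUBs NeutrAvidin-enriched and run by diaPASEF LC-MS/MS.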

[2] = target: T2, USP22 (UniProt Q9UPT9)
T2 sequence (whole entry): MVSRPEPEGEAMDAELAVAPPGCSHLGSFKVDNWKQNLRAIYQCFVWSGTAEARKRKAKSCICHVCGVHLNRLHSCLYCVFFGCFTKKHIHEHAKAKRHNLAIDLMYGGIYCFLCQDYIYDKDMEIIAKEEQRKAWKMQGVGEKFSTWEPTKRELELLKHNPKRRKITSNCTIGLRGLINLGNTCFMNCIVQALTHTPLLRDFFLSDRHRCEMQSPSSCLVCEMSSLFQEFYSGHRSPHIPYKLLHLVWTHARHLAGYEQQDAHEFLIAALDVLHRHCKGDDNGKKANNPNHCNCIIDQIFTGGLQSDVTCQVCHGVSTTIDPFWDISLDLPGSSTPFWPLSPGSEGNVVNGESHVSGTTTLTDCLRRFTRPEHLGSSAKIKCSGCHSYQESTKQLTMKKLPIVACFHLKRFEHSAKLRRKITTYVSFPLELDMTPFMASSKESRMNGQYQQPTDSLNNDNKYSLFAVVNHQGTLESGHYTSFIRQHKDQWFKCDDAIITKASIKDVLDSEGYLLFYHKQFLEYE
In short: as §1

[3] = target: USP24 (UniProt Q9UPU5)
USP24, sequence (Q9UPU5 whole entry): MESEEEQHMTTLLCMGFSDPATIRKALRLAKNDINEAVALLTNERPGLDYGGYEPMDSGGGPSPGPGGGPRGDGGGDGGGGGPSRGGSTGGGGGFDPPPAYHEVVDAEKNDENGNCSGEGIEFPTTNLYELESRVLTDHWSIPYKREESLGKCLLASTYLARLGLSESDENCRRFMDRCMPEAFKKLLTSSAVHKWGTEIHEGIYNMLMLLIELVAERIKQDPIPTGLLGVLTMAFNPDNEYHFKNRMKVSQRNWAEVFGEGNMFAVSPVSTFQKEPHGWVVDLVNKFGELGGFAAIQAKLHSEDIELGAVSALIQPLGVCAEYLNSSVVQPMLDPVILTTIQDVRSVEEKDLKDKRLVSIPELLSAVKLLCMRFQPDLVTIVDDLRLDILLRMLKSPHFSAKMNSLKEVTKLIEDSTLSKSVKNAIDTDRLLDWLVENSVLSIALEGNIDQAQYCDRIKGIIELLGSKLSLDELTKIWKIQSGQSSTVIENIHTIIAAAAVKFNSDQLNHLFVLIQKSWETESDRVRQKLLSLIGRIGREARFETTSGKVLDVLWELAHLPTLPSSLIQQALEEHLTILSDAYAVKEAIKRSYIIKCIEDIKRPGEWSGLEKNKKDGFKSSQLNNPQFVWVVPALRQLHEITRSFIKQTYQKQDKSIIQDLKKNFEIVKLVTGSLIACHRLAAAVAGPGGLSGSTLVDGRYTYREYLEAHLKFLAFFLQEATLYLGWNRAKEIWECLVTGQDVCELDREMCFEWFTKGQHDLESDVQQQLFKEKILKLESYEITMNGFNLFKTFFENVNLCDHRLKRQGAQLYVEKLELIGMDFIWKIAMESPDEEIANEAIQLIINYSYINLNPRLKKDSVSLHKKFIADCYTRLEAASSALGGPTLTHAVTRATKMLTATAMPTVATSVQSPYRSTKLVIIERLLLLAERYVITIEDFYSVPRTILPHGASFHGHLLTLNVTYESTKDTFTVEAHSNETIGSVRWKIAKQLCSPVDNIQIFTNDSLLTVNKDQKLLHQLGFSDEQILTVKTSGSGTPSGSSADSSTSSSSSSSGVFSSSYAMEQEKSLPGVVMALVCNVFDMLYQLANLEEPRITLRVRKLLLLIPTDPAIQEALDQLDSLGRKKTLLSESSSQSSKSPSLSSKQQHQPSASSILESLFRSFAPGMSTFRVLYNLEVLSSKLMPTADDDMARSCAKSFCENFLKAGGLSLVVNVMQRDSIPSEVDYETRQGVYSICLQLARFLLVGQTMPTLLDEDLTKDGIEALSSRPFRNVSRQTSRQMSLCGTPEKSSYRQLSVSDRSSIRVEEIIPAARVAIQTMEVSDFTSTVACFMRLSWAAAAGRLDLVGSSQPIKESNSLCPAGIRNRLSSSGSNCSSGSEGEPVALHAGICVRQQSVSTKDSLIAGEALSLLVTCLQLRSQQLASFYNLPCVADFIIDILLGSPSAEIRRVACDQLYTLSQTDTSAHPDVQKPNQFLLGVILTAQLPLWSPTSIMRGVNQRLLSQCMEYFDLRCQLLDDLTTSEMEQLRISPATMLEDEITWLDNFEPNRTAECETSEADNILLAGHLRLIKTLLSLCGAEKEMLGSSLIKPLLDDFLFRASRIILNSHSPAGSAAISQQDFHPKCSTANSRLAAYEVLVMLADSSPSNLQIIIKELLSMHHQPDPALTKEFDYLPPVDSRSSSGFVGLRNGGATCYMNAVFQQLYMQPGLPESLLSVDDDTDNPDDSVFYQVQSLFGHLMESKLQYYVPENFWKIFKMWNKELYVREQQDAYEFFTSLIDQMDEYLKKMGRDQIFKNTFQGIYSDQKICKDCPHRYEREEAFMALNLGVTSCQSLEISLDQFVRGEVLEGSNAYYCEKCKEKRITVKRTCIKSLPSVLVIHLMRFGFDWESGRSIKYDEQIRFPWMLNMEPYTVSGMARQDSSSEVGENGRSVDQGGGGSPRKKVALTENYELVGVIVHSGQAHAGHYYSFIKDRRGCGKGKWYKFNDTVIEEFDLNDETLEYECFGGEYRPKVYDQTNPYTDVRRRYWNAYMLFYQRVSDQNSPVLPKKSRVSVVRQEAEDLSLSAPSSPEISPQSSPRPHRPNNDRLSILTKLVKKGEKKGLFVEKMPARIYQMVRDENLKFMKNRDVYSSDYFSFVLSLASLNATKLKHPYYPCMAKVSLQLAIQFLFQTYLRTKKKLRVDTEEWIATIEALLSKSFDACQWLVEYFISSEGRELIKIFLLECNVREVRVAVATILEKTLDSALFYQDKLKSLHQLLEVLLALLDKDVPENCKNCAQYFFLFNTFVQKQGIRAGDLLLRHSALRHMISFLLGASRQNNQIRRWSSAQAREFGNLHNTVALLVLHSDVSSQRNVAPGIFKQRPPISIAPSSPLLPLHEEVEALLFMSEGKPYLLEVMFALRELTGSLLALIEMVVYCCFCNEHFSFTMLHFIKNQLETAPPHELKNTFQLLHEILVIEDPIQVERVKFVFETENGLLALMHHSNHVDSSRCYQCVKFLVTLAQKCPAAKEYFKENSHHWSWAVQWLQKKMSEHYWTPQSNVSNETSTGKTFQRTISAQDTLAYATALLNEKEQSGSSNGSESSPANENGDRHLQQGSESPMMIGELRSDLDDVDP
In short: as §1

[4] = target: T3, USP25 (UniProt Q9UHP3)
T3 sequence (whole entry): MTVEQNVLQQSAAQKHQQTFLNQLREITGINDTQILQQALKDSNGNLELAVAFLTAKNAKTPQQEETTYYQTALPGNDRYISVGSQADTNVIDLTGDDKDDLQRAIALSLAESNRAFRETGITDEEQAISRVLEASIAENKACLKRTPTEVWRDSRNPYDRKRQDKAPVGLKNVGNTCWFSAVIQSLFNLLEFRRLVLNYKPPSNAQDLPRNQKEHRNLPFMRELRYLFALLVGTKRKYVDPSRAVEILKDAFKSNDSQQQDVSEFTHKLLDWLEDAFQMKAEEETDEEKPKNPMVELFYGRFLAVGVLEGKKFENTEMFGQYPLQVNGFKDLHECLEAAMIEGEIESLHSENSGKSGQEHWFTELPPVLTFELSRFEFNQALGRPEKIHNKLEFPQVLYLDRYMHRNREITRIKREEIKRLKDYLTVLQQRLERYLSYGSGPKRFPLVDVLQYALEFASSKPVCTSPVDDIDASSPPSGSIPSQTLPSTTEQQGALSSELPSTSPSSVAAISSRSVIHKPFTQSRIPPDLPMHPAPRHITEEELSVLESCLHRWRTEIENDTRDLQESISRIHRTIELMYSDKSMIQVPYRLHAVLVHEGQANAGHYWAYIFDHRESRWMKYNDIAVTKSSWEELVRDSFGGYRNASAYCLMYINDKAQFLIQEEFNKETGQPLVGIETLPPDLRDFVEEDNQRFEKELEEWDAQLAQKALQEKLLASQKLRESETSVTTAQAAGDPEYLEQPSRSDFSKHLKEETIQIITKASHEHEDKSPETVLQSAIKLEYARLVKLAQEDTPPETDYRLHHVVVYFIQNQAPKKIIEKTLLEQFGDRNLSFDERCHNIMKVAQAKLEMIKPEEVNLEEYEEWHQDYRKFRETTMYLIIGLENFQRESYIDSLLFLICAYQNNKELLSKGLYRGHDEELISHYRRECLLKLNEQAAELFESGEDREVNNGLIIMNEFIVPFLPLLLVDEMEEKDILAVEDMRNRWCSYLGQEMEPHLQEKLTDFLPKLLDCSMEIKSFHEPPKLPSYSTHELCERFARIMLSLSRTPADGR
In short: as §1

[5] = target: T4, USP28 (UniProt Q96RU2)
T4 sequence (whole entry): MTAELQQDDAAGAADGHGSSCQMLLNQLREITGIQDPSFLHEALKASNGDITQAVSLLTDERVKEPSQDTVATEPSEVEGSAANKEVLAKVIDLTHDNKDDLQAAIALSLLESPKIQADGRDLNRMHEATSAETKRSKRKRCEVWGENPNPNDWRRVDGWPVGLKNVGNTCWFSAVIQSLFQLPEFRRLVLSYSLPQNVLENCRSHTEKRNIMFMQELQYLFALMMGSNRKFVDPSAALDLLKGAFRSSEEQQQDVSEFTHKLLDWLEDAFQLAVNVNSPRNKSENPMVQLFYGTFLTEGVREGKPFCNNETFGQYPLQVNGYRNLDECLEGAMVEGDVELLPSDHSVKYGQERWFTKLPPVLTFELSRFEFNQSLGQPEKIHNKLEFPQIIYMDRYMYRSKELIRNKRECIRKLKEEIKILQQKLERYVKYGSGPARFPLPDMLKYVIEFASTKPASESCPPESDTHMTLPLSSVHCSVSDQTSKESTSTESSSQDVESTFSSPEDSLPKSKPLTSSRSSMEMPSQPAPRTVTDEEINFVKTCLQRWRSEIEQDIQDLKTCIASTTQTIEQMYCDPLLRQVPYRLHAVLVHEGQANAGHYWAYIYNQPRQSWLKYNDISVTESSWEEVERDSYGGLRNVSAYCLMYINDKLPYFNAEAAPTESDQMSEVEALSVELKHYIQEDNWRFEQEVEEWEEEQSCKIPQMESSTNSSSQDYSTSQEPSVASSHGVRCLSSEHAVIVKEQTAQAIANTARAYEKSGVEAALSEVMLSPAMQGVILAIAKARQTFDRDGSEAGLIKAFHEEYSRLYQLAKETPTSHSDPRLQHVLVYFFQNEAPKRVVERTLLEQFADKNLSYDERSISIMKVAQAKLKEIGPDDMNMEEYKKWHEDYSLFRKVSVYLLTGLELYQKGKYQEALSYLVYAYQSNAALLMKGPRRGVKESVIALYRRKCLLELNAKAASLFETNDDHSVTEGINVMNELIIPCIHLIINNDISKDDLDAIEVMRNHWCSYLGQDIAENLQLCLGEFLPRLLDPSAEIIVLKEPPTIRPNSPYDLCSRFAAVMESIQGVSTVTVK
In short: as §1

Measured: log2 ratio of Biotin-Ahx-Ub-VS probe labelling

Cc1cccnc1NC(=O)C1CCN(C(=O)CCl)CC1.Cl
inactive: [1] -0.314 | [2] 0.169 | [3] -0.409 | [4] -0.184 | [5] -0.564

— the supplement of paper PMC11732987, “Enantioselective OTUD7B fragment discovery through chemoproteomics screening and high-throughput optimisation” (Communications Chemistry, 2025)
